Source: the supplement of paper PMC4466140

What was measured:
Experiment in all cases: SPOT peptide array binding signal intensity (averaged, normalized) (arbitrary units (background-subtracted, floor 0; scale differs between SH3 domains)); higher = stronger binding of the SH3 domain to the peptide
AgAbp1 = target: AgAbp1
Outline: (§1)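 GST-fused SH3 domains from four yeast species were expressed in E. coli BL21(DE3), purified on glutathione Sepharose and incubated at 10 μg/ml overnight at 4°C in TBS-based blocking buffer on cellulose membranes carrying synthetic 15-mer peptides, with cysteines replaced by serines. Bound protein was detected with anti-GST antibody, an HRP anti-mouse secondary and luminol, then imaged and quantified with Genespotter. Binding signal is the normalized, background-subtracted spot intensity averaged over replicates, in arbitrary units that differ between domains.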

AgBbc1 = target: AgBbc1
Outline: as §1

AgBem1-D1 = target: AgBem1-D1
Outline: as §1

AgBzz1-D1 = target: AgBzz1-D1
Outline: as §1

AgBzz1-D2 = target: AgBzz1-D2
Outline: as §1

AgCyk3 = target: AgCyk3
Outline: as §1

AgFus1 = target: AgFus1
Outline: as §1

AgHof1 = target: AgHof1
Outline: as §1

AgHse1 = target: AgHse1
Outline: as §1

AgLsb1 = target: AgLsb1
Outline: as §1

AgLsb4 = target: AgLsb4
Outline: as §1

AgMyo5 = target: AgMyo5
Outline: as §1

AgNbp2 = target: AgNbp2
Outline: as §1

AgRvs167 = target: AgRvs167
Outline: as §1

AgSho1 = target: AgSho1
Outline: as §1

AgSla1-D1-D2 = target: AgSla1-D1-D2
Outline: as §1

AgSla1-D3 = target: AgSla1-D3
Outline: as §1

CaAbp1-D1 = target: CaAbp1-D1
Outline: as §1

CaAbp1-D2 = target: CaAbp1-D2
Outline: as §1

CaBbc1 = target: CaBbc1
Outline: as §1

CaBem1-D1 = target: CaBem1-D1
Outline: as §1

CaBzz1-D1 = target: CaBzz1-D1
Outline: as §1

CaBzz1-D2 = target: CaBzz1-D2
Outline: as §1

CaCyk3 = target: CaCyk3
Outline: as §1

CaFus1 = target: CaFus1
Outline: as §1

CaHof1 = target: CaHof1
Outline: as §1

CaHse1 = target: CaHse1
Outline: as §1

CaLsb1 = target: CaLsb1
Outline: as §1

CaLsb4 = target: CaLsb4
Outline: as §1

CaMyo5 = target: CaMyo5
Outline: as §1

CaNbp2 = target: CaNbp2
Outline: as §1

CaRvs167 = target: CaRvs167
Outline: as §1

CaRvs167-3 = target: CaRvs167-3
Outline: as §1

CaSho1 = target: CaSho1
Outline: as §1

CaSla1-D1-D2 = target: CaSla1-D1-D2
Outline: as §1

CaSla1-D3 = target: CaSla1-D3
Outline: as §1

ScAbp1 = target: ScAbp1
Outline: as §1

ScBbc1 = target: ScBbc1
Outline: as §1

ScBem1-D1 = target: ScBem1-D1
Outline: as §1

ScBzz1-D1 = target: ScBzz1-D1
Outline: as §1

ScBzz1-D2 = target: ScBzz1-D2
Outline: as §1

ScCyk3 = target: ScCyk3
Outline: as §1

ScFus1 = target: ScFus1
Outline: as §1

ScHof1 = target: ScHof1
Outline: as §1

ScHse1 = target: ScHse1
Outline: as §1

ScLsb1 = target: ScLsb1
Outline: as §1

ScLsb2 = target: ScLsb2
Outline: as §1

ScLsb3 = target: ScLsb3
Outline: as §1

ScLsb4 = target: ScLsb4
Outline: as §1

ScMyo3 = target: ScMyo3
Outline: as §1

ScMyo5 = target: ScMyo5
Outline: as §1

ScNbp2 = target: ScNbp2
Outline: as §1

ScPex13 = target: ScPex13
Outline: as §1

ScRvs167 = target: ScRvs167
Outline: as §1

ScSho1 = target: ScSho1
Outline: as §1

ScSla1-D1-D2 = target: ScSla1-D1-D2
Outline: as §1

ScSla1-D3 = target: ScSla1-D3
Outline: as §1

SpAbp1-D1 = target: SpAbp1-D1
Outline: as §1

SpBbc1 = target: SpBbc1
Outline: as §1

SpBzz1-D1 = target: SpBzz1-D1
Outline: as §1

## KDKKTKPTPPPKPSH
AgAbp1
  SPOT peptide array binding signal intensity: 494
AgBbc1
  SPOT peptide array binding signal intensity: 26.8
AgBem1-D1
  SPOT peptide array binding signal intensity: 60.5
AgBzz1-D1
  SPOT peptide array binding signal intensity: 42
AgBzz1-D2
  SPOT peptide array binding signal intensity: 48
AgCyk3
  SPOT peptide array binding signal intensity: ≤ 0
AgFus1
  SPOT peptide array binding signal intensity: ≤ 0
AgHof1
  SPOT peptide array binding signal intensity: 19.5
AgHse1
  SPOT peptide array binding signal intensity: 29
AgLsb1
  SPOT peptide array binding signal intensity: ≤ 0
AgLsb4
  SPOT peptide array binding signal intensity: ≤ 0
AgMyo5
  SPOT peptide array binding signal intensity: ≤ 0
AgNbp2
  SPOT peptide array binding signal intensity: ≤ 0
AgRvs167
  SPOT peptide array binding signal intensity: 1.5
AgSho1
  SPOT peptide array binding signal intensity: 34.5
AgSla1-D1-D2
  SPOT peptide array binding signal intensity: 7
AgSla1-D3
  SPOT peptide array binding signal intensity: 4
CaAbp1-D1
  SPOT peptide array binding signal intensity: 275
CaAbp1-D2
  SPOT peptide array binding signal intensity: 226
CaBbc1
  SPOT peptide array binding signal intensity: 132
CaBem1-D1
  SPOT peptide array binding signal intensity: 0.5
CaBzz1-D1
  SPOT peptide array binding signal intensity: 1220
CaBzz1-D2
  SPOT peptide array binding signal intensity: 715
CaCyk3
  SPOT peptide array binding signal intensity: ≤ 0
CaFus1
  SPOT peptide array binding signal intensity: ≤ 0
CaHof1
  SPOT peptide array binding signal intensity: 1.5
CaHse1
  SPOT peptide array binding signal intensity: 2
CaLsb1
  SPOT peptide array binding signal intensity: 1
CaLsb4
  SPOT peptide array binding signal intensity: ≤ 0
CaMyo5
  SPOT peptide array binding signal intensity: 2.25
CaNbp2
  SPOT peptide array binding signal intensity: 0.5
CaRvs167
  SPOT peptide array binding signal intensity: 1.5
CaRvs167-3
  SPOT peptide array binding signal intensity: 4.5
CaSho1
  SPOT peptide array binding signal intensity: 6
CaSla1-D1-D2
  SPOT peptide array binding signal intensity: 10
CaSla1-D3
  SPOT peptide array binding signal intensity: 2
ScAbp1
  SPOT peptide array binding signal intensity: 735
ScBbc1
  SPOT peptide array binding signal intensity: ≤ 0
ScBem1-D1
  SPOT peptide array binding signal intensity: 9
ScBzz1-D1
  SPOT peptide array binding signal intensity: ≤ 0
ScBzz1-D2
  SPOT peptide array binding signal intensity: 79
ScCyk3
  SPOT peptide array binding signal intensity: 1
ScFus1
  SPOT peptide array binding signal intensity: 31
ScHof1
  SPOT peptide array binding signal intensity: 1.75
ScHse1
  SPOT peptide array binding signal intensity: 38
ScLsb1
  SPOT peptide array binding signal intensity: ≤ 0
ScLsb2
  SPOT peptide array binding signal intensity: ≤ 0
ScLsb3
  SPOT peptide array binding signal intensity: 328
ScLsb4
  SPOT peptide array binding signal intensity: ≤ 0
ScMyo3
  SPOT peptide array binding signal intensity: ≤ 0
ScMyo5
  SPOT peptide array binding signal intensity: ≤ 0
ScNbp2
  SPOT peptide array binding signal intensity: 17
ScPex13
  SPOT peptide array binding signal intensity: ≤ 0
ScRvs167
  SPOT peptide array binding signal intensity: 1.17
ScSho1
  SPOT peptide array binding signal intensity: 334
ScSla1-D1-D2
  SPOT peptide array binding signal intensity: 9
ScSla1-D3
  SPOT peptide array binding signal intensity: 5
SpAbp1-D1
  SPOT peptide array binding signal intensity: 148
SpBbc1
  SPOT peptide array binding signal intensity: 3.75
SpBzz1-D1
  SPOT peptide array binding signal intensity: 26.5
